Shown are actives, neighbours in structure and some others; about 0.5% of the full set was active somewhere.
E coli growth-1 – E. coli V3065 growth inhibition, primary screen, counter-screen for AddAB inhibitor project, absorbance, OD600; 18 h; actives 0.27% (n = 330,000); inhibition, % at 11.9 µM;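 active = inhibition above the campaign's mean inhibition across all tested compounds plus 3 SD, cut at about 9.9% in these data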;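 also: uninfected addAB+ strain grown without phage in ampicillin broth; 0% = DMSO wells and 100% = ciprofloxacin 0.95 µg/ml wells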
AddAB inh – growth inhibition of E. coli expressing H. pylori AddAB, primary screen, AddAB inhibitor project, absorbance; inhibition, % at 11.9 µM; actives 0.29% (n = 330,000); in the data active = inhibition above about 12%;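 also: 0% = vehicle wells of infected cells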
E coli growth-2 – E. coli growth inhibition, primary screen, OD600 | Escherichia coli growth, 23 h; stronger effect = lower value | OD600 absorbance (no concentration beside the values) | actives 0.21% (n = 330,000) | AID 1053175, 2014;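 active = OD600 absorbance below the run mean of sample wells minus 3.6 SD, in any replicate, cut at about 0.56 in these data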
Tat export inh – E. coli Tat export inhibitors, primary screen, MC4100, TorA-mCherry reporter, fluorescence, single point; inhibition, % at 10 µM; actives 0.036% (n = 340,000);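 active = mean replicate inhibition at least 50% and at least half of replicates individually reaching 50%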;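 also: exported cargo escapes ClpAP degradation while cytoplasmic cargo is degraded and loses fluorescence; 0% = median of neutral control wells and 100% = median of NaSCN control wells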
phage Ecoli inh – growth loss of phage-infected E. coli, primary screen, RecBCD inhibitor project, absorbance, with phage, HTS | actives 0.26% (n = 360,000) | inhibition, % at 11.9 µM; in the data active = inhibition above about 11%
RecBCD conf – growth loss of phage-infected RecBCD+ E. coli, confirmation, RecBCD inhibitor project, absorbance, E. coli V66, T4 gene 2 phage. inhibition, % at 11.9 µM. shares compounds with phage Ecoli inh. actives 45% (n = 890). E. coli V66 + T4 2- phage, growth OD;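 active = mean inhibition over triplicates exceeding the hit threshold derived in the original primary screen, cut at about 11% in these data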
Ecoli viability – E. coli viability inhibition, counter-screen for RecBCD inhibitor project, absorbance, high throughput; inhibition, % at 11.9 µM; actives 29% (n = 890); shares compounds with phage Ecoli inh; absorbance (OD) growth; in the data active = inhibition above about 20%;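 also: E. coli strain V66 grown with compound alone and no phage infection; 0% = bacteria with DMSO vehicle only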
AddAB phage OD – growth loss of phage-infected AddAB-carrying E. coli, confirmation, counter-screen for RecBCD inhibitor project, absorbance, E. coli V3065, T4 phage; shares compounds with phage Ecoli inh; E. coli expressing H. pylori AddAB + T4 phage, OD growth; gene 2 mutant T4, recBCD-deleted host; inhibition, % at 11.9 µM; actives 45% (n = 890); AID 651984, 2013;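 active = mean inhibition above the solvent-only control wells' mean plus 3 SD, cut at about 22% in these data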;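 also: higher means less bacterial growth from phage killing when AddAB is blocked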
Starred values were filed as active, the others as inactive.

What do the screens show for `Cn1nc(C(=O)NCC(=O)Nc2ccc(F)c(F)c2)ccc1=O`?
phage Ecoli inh: 11*; RecBCD conf: 0; Ecoli viability: -1; AddAB phage OD: -3

What do the screens show for `COc1cc2c(cc1OC)-c1nnc(C)n1C(C)(C)C2`?
E coli growth-1: -3; AddAB inh: 1; E coli growth-2: 0.7; Tat export inh: -1; phage Ecoli inh: 2

How did c1ccc(Nc2ccccc2Nc2ccccn2)nc1 do in these assays?
E coli growth-1: 4; AddAB inh: 2; E coli growth-2: 0.71; Tat export inh: 0; phage Ecoli inh: 2

What do the screens show for `O=C1c2ccccc2C(=O)c2c1ccc(O)c2O`?
Tat export inh: -1; phage Ecoli inh: 15*; RecBCD conf: 6; Ecoli viability: 8; AddAB phage OD: 6

Results for O=C1c2ccccc2NC(c2ccc(-c3ccc(F)cc3)o2)N1O (stereo unspecified) ?
E coli growth-1: 6; AddAB inh: 7; Tat export inh: -5; phage Ecoli inh: 2

Results for CC(=NNc1cccc2cccnc12)c1ccccc1O ?
E coli growth-2: 0.7

How did Cc1cccc(NC(=O)COC(=O)c2c(-c3ccccc3)noc2C)c1 do in these assays?
phage Ecoli inh: 13*; RecBCD conf: -1; Ecoli viability: -1; AddAB phage OD: -1

Results for O=Cc1cccnc1SCc1ccccc1 ?
E coli growth-1: -1; AddAB inh: 1; E coli growth-2: 0.7; Tat export inh: -1; phage Ecoli inh: 99*; RecBCD conf: -6; Ecoli viability: -6; AddAB phage OD: 0

What do the screens show for `CCCCCCCCCC[n+]1cccc2c3ccccc3ccc21`?
E coli growth-2: 0.13*; Tat export inh: -7; phage Ecoli inh: 12*; RecBCD conf: 2; Ecoli viability: 3; AddAB phage OD: 6

What do the screens show for `O=Nc1c(-c2cccc([N+](=O)[O-])c2)nc2ncccn12`?
E coli growth-1: 2; AddAB inh: 5; phage Ecoli inh: 16*; RecBCD conf: 72*; Ecoli viability: 77*; AddAB phage OD: 100*

Results for COc1ccc(C(NC(C)=O)c2cc(Cl)c3cccnc3c2O)cc1 (stereo unspecified) ?
E coli growth-1: 20*; AddAB inh: 10; E coli growth-2: 0.68; Tat export inh: -5; phage Ecoli inh: 14*; RecBCD conf: 6; Ecoli viability: 9; AddAB phage OD: 16

Results for c1cc(-c2ccsc2)n2ccnc2c1 ?
phage Ecoli inh: 11*; RecBCD conf: 1; Ecoli viability: 0; AddAB phage OD: 12

Results for O=c1ncccn1C1OC(CO)C(O)C1O (stereo unspecified) ?
phage Ecoli inh: 96*; RecBCD conf: 93*; Ecoli viability: 101*; AddAB phage OD: 98*

What do the screens show for `O=C(CC1CCCC1)NNC(=O)c1ccccc1O`?
phage Ecoli inh: 0

What do the screens show for `Cc1cc(C)nc(Nc2cccc(C(F)(F)F)c2)n1`?
E coli growth-1: -2; AddAB inh: 3; E coli growth-2: 0.67; Tat export inh: -3; phage Ecoli inh: 4

What do the screens show for `c1cc(-c2ccoc2)n2ccnc2c1`?
phage Ecoli inh: -2

What do the screens show for `CNCC1Oc2c(NS(=O)(=O)c3ccc(F)cc3)cccc2C(=O)N(C(C)CO)CC1C` (stereo unspecified)?
E coli growth-2: 0.67

How did FC(F)Sc1ccc(NC(=S)NCc2ccccc2)cc1 do in these assays?
E coli growth-1: 6; AddAB inh: 9; E coli growth-2: 0.57; Tat export inh: -2; phage Ecoli inh: 13*; RecBCD conf: 7; Ecoli viability: 9; AddAB phage OD: 7

How did CC(=NS(=O)(=O)c1ccc(C)cc1)N1CCN(S(=O)(=O)c2ccccc2)C1 do in these assays?
E coli growth-2: 0.66

What do the screens show for `Oc1c(Br)cc(Br)cc1CNc1cccc2cccnc12`?
E coli growth-1: -4; AddAB inh: -2; E coli growth-2: 0.64; Tat export inh: -3; phage Ecoli inh: 0

How did CCN1CCN(C(=O)N(c2ccccc2)c2ccccc2)CC1 do in these assays?
E coli growth-1: -2; AddAB inh: -4; E coli growth-2: 0.69; Tat export inh: 1; phage Ecoli inh: 2

How did CCCCn1nnnc1SCC(=O)c1cc(Cl)ccc1OC do in these assays?
E coli growth-1: -3; AddAB inh: 4; E coli growth-2: 0.71; Tat export inh: 10; phage Ecoli inh: 0

Results for COc1cccc(/C=N/NC(=O)c2cc(-c3cccn3C)n[nH]2)c1O ?
E coli growth-1: 4; AddAB inh: 4; Tat export inh: -6; phage Ecoli inh: 12*; RecBCD conf: 6; Ecoli viability: 9; AddAB phage OD: 20

How did CC1OC(OC2C(OC3C[C@]4(C)C(CC(O)C5C([C@]6(C)CCC(C(C)(C)O)O6)CC[C@]54C)[C@@]4(C)CCC(O)C(C)(C)C34)OC(CO)C(O)C2O)C(O)C(O)C1O (stereo partly specified) do in these assays?
E coli growth-2: 0.7
